Measurements published in the supplement of paper PMC8728848.
The sample as a whole holds a higher share of the strongest signals than the screen did.

Experiments:
Test in all cases: glycan array binding signal (z-score within array); higher = stronger binding
Settings in all cases: glycan notation: IUPAC condensed, linker removed
[1] = biological target: Fuc(a1-2)Gal(b1-3)GalNAc(b1-4)[Neu5Ac(a2-3)]Gal(b1-4)Glc
How it was run: (§1)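 Arrays were curated from the Consortium for Functional Glycomics database, 3228 in total, and kept only where the protein sequence was available. Binding is expressed as a within-array Z-score. This score was averaged across arrays of the same protein sequence at different concentrations or buffers and across linkers, and negative values can be read as non-binding.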

[2] = biological target: Fuc(a1-2)Gal(b1-3)GlcNAc
How it was run: as §1

[3] = biological target: Fuc(a1-2)Gal(b1-4)GlcNAc
How it was run: as §1

[4] = biological target: Fuc(a1-2)Gal(b1-4)[Fuc(a1-3)]GlcNAc(b1-3)Gal(b1-4)[Fuc(a1-3)]GlcNAc
How it was run: as §1

[5] = biological target: Fuc(a1-3)[Gal(b1-4)]GlcNAc(b1-2)Man(a1-3)[Fuc(a1-3)[Gal(b1-4)]GlcNAc(b1-2)Man(a1-6)]Man(b1-4)GlcNAc(b1-4)GlcNAc
How it was run: as §1

[6] = biological target: Gal(a1-4)Gal(b1-4)GlcNAc(b1-3)Gal(b1-4)Glc
How it was run: as §1

[7] = biological target: Gal(b1-4)GlcNAc(b1-3)[Gal(b1-4)GlcNAc(b1-6)]Gal(b1-4)GlcNAc
How it was run: as §1

[8] = biological target: Gal(b1-4)GlcNAc(b1-6)GalNAc
How it was run: as §1

[9] = biological target: Gal3S(b1-4)GlcNAc6S
How it was run: as §1

[10] = biological target: GalNAc(b1-3)Gal(a1-4)Gal(b1-4)GlcNAc
How it was run: as §1

[11] = biological target: GlcNAc(a1-3)Gal(b1-4)GlcNAc
How it was run: as §1

[12] = biological target: GlcNAc(a1-6)Gal(b1-4)GlcNAc
How it was run: as §1

[13] = biological target: Kdn(a2-6)Gal(b1-4)GlcNAc
How it was run: as §1

[14] = biological target: Man(a1-2)Man(a1-3)[Man(a1-2)Man(a1-6)]Man(a1-6)[Man(a1-2)Man(a1-2)Man(a1-3)]Man(b1-4)GlcNAc(b1-4)GlcNAc
How it was run: as §1

[15] = biological target: Man(a1-2)Man(a1-6)[Man(a1-3)]Man(a1-6)[Man(a1-2)Man(a1-2)Man(a1-3)]Man
How it was run: as §1

[16] = biological target: Man(a1-2)Man(a1-6)[Man(a1-3)]Man(a1-6)[Man(a1-2)Man(a1-2)Man(a1-3)]Man(b1-4)GlcNAc(b1-4)GlcNAc
How it was run: as §1

[17] = biological target: Man(a1-3)[Man(a1-6)]Man
How it was run: as §1

[18] = biological target: Man(a1-3)[Man(a1-6)]Man(a1-6)[Man(a1-2)Man(a1-3)]Man(b1-4)GlcNAc(b1-4)GlcNAc
How it was run: as §1

[19] = biological target: Neu5Ac(a2-3)Gal(b1-3)[Neu5Ac(a2-3)Gal(b1-4)]GlcNAc
How it was run: as §1

[20] = biological target: Neu5Ac(a2-3)Gal(b1-4)GlcNAc(b1-2)Man(a1-3)[GlcNAc(b1-2)Man(b1-4)GlcNAc(b1-2)Man(a1-6)]Man(b1-4)GlcNAc(b1-4)GlcNAc
How it was run: as §1

[21] = biological target: Neu5Ac(a2-3)Gal(b1-4)GlcNAc(b1-3)GalNAc
How it was run: as §1

[22] = biological target: Neu5Ac(a2-3)Gal(b1-4)[Fuc(a1-3)]GlcNAc(b1-3)Gal
How it was run: as §1

[23] = biological target: Neu5Ac(a2-3)Gal(b1-4)[Fuc(a1-3)]GlcNAc(b1-6)[Neu5Ac(a2-3)Gal(b1-3)]GalNAc
How it was run: as §1

[24] = biological target: Neu5Ac(a2-6)Gal(b1-4)GlcNAc(b1-3)Gal(b1-3)GlcNAc
How it was run: as §1

[25] = biological target: Neu5Ac(a2-6)Gal(b1-4)GlcNAc(b1-3)Gal(b1-4)[Fuc(a1-3)]GlcNAc(b1-3)Gal(b1-4)[Fuc(a1-3)]GlcNAc
How it was run: as §1

[26] = biological target: Neu5Ac(a2-8)Neu5Ac
How it was run: as §1

[27] = biological target: Neu5Ac(a2-8)Neu5Ac(a2-8)Neu5Ac
How it was run: as §1

[28] = biological target: Neu5Ac(b2-6)Gal(b1-4)GlcNAc
How it was run: as §1

B1: Ficolin B (Rattus norvegicus), P57756 (protein)
chain: MVLGSAALFVLSLCVTELTLHAADTCPEVKVLDLEGSNKLTILQGCPGLPGALGPKGEAGAKGDRGESGLPGHPGKAGPTGPKGDRGEKGVRGEKGDTGPSQSCATGPRTCKELLTRGYFLTGWYTIYLPDCRPLTVLCDMDTDGGGWTVFQRRIDGTVDFFRDWTSYKQGFGSQLGEFWLGNDNIHALTTQGTNELRVDLADFDGNHDFAKYSSFQIQGEAEKYKLILGNFLGGGAGDSLTSQNNMLFSTKDQDNDQGSSNCAVRYHGAWWYSDCHTSNLNGLYLRGLHKSYANGVNWKSWKGYNYSYKVSEMKVRLI
glycan array binding signal (z-score) [1]: -0.165
glycan array binding signal (z-score) [2]: -0.197
glycan array binding signal (z-score) [3]: -0.192
glycan array binding signal (z-score) [4]: -0.205
glycan array binding signal (z-score) [5]: -0.214
glycan array binding signal (z-score) [6]: -0.169
glycan array binding signal (z-score) [7]: 1.56
glycan array binding signal (z-score) [8]: -0.085
glycan array binding signal (z-score) [9]: -0.2
glycan array binding signal (z-score) [10]: -0.2
glycan array binding signal (z-score) [11]: -0.127
glycan array binding signal (z-score) [12]: 0.051
glycan array binding signal (z-score) [13]: -0.209
glycan array binding signal (z-score) [14]: -0.224
glycan array binding signal (z-score) [15]: -0.212
glycan array binding signal (z-score) [16]: -0.18
glycan array binding signal (z-score) [17]: -0.166
glycan array binding signal (z-score) [18]: -0.182
glycan array binding signal (z-score) [19]: 3.17
glycan array binding signal (z-score) [20]: 5.65
glycan array binding signal (z-score) [21]: -0.192
glycan array binding signal (z-score) [22]: 0.01
glycan array binding signal (z-score) [23]: 0.019
glycan array binding signal (z-score) [24]: 0.054
glycan array binding signal (z-score) [25]: -0.204
glycan array binding signal (z-score) [26]: 3.73
glycan array binding signal (z-score) [27]: 2.69
glycan array binding signal (z-score) [28]: 8.52
